Results filed as inconclusive are left out. Activity calls are given as the source filed them. Unless noted, calls follow the shape of the dose curve; as a rule, active = well fitted curve in the direction sought with a large enough effect in the repeat runs; inconclusive = weak or mixed curves; inactive = no such curve, though single readings can be large; an effect the other way counts as inactive or inconclusive.
How the values were obtained:
[1] = qHTS assay for small molecule agonists of the p53 signaling pathway (AID 651631; calls by dose curve; also: nearly all actives have a fitted effect of over 15% in size)
Summary of the method: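 HCT-116 cells carrying a beta-lactamase reporter under p53 response elements were dosed with compound for 16 h at 37 °C. LiveBLAzer B/G FRET substrate was then added for 2 h at room temperature, and fluorescence intensity was read to detect pathway agonism.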

[2] = qHTS assay for small molecule agonists of the p53 signaling pathway - cell viability (AID 651633; calls by dose curve;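 also: p53RE-bla HCT reporter cells with a stable beta-lactamase p53 reporter; series mostly up to about 83 µM; nearly all actives have a fitted effect of over 30% in size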)
Summary of the method: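 p53RE-bla cells, seeded at 4,000 per well and rested 5 h at 37 C/5% CO2, received compounds in DMSO for 16 h at 37 C. CellTiter-Glo was then added, and luminescence was read after 30 min at room temperature to gauge cytotoxicity.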

[3] = qHTS assay for small molecules that induce genotoxicity in human embryonic kidney cells expressing luciferase-tagged ATAD5 - cell viability (AID 651634; calls by dose curve; also: nearly all actives have a fitted effect of over 25% in size)
Summary of the method: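 15.5 hr compound or vehicle exposure of HEK293T cells expressing luciferase-tagged ATAD5 at 37C; live-cell protease activity is read by fluorescence after 30 min of CellTiter-Fluor.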

[4] = qHTS assay for small molecule disruptors of the mitochondrial membrane potential - cell viability (AID 720634; calls by dose curve;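 also: human HepG2 liver cancer cells; series mostly up to about 83 µM; nearly all actives have a fitted effect of over 20% in size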)
Summary of the method: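 In this qHTS format, HepG2 cells plated overnight were pinned with compound, incubated 1 hr, and assayed for ATP luminescence with CellTiter-Glo after m-MPI dye addition.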

[5] = qHTS assay for small molecule disruptors of the mitochondrial membrane potential (AID 720635); also: potency is read from the fitted curve at half-maximal effect
Summary of the method: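 HepG2 cells (2,000/well) attached overnight at 37C, then took compound for 1 hr at 37C, 5% CO2. Mito-MPS dye was added for 30 min; fluorescence was read at 490/535 nm (monomers) and 540/590 nm (aggregates).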

[6] = qHTS assay to test for compound auto fluorescence at 590 nm (red) in HepG2 cells (AID 720674)
Summary of the method: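 Compound auto-fluorescence is scored relative to Rose Bengal sodium, measured at 540/590 nm in live HepG2 cultures after 1 hr compound contact (37 C, 5% CO2).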

[7] = qHTS assay to test for compound auto fluorescence at 460 nm (blue) in HEK293 cells (AID 720678)
Summary of the method: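 After cell attachment (4-5 hr, 37C), compounds were pinned onto HEK293 monolayers in 10% dialyzed FBS medium. The blue channel (405/460 nm) was read following overnight culture. Equivalency was calculated against triamterene.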

[8] = qHTS assay to test for compound auto fluorescence at 590 nm (red) in HEK293 cells (AID 720679)
Summary of the method: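 Plates of HEK293 cells (10% dialyzed FBS) are treated with 23 nL compound or DMSO vehicle after a 4-5 hr attachment period, incubated overnight at 37C, and read for red fluorescence at 540/590nm.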

[9] = qHTS assay for small molecules that induce genotoxicity in human embryonic kidney cells expressing luciferase-tagged ATAD5 (AID 651632); also: nearly all actives have a fitted effect of over 15% in size
Summary of the method: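 Concentration-response screen for ATAD5 upregulation in HEK293T luciferase reporter cells; 16 hr treatment at 37C, then luminescence after 30 min with Amplite at room temperature.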

[10] = qHTS assay to test for compound auto fluorescence at 535 nm (green) in HepG2 cells (AID 720675)
% is scaled to controls: 0 for no effect and ±100 for the full control effect.

CCO[Si](CC(C)C)(OCC)OCC
active: Potency [5] 27.3 µM
inactive: Potency [1] | outcome [2] | outcome [3] | outcome [4] | outcome [6] | outcome [7] | outcome [8]

C/C=C(\C)C=O
inactive: Potency [1] | Potency [9] | outcome [2] | outcome [3] | outcome [6] | outcome [10] | outcome [7] | outcome [8]

C/C=C(\C)C(=O)OC/C=C(\C)CCC=C(C)C
inactive: Potency [1] | outcome [2] | outcome [3] | outcome [4] | Potency [5] | outcome [6] | outcome [7] | outcome [8]

CCCCCCCCCCCCCCCCN(C)C
inactive: activation [1] -4.5% [at 8.3 µM] | activation [9] 2.36% [at 8.08 µM] | activity change, negative = cytotoxicity [2] 8.53% [at 8.08 µM] | activity, negative = cytotoxicity [3] -13.5% [at 8.08 µM] | fluorescence, relative to Rose Bengal [6] 0.017% [at 3.72 µM] | fluorescence, % of fluorescein control [10] -0.0084% [at 3.72 µM] | fluorescence, % of triamterene [7] -0.0322% [at 3.72 µM] | fluorescence, % of fluorescent control [8] -0.181% [at 3.72 µM]

Cc1ccc2cccnc2c1
inactive: Potency [1] | Potency [9] | outcome [2] | outcome [3] | outcome [4] | outcome [6] | outcome [7] | outcome [8]

Cc1ccccc1C#N
inactive: Potency [1] | outcome [2] | outcome [3] | outcome [4] | outcome [6] | outcome [10] | outcome [7] | outcome [8]

CC(O)C(CO)C(C)O (stereo not drawn)
inactive: Potency [1] | outcome [2] | outcome [3] | outcome [4] | Potency [5] | outcome [6] | outcome [7] | outcome [8]

C/C(Cl)=C/CCl
inactive: Potency [1] | outcome [2] | outcome [3] | outcome [4] | Potency [5] | outcome [6] | outcome [10] | outcome [7] | outcome [8]

CCCCCCCCCCCBr
inactive: Potency [1] | outcome [2] | outcome [3] | outcome [4] | outcome [6] | outcome [10] | outcome [7] | outcome [8]

C=COCCCCO
inactive: Potency [1] | outcome [2] | outcome [3] | outcome [4] | Potency [5] | outcome [6] | outcome [10] | outcome [7] | outcome [8]

CCCCCCCOC(C)=O
inactive: Potency [1] | outcome [2] | outcome [3] | outcome [4] | Potency [5] | outcome [6] | outcome [10] | outcome [7] | outcome [8]

O=C1Nc2ccccc2C1=O
inactive: Potency [1] | Potency [9] | outcome [2] | outcome [3] | outcome [4] | outcome [6] | outcome [7] | outcome [8]

CCCCCCCCCCCCCCCC(=O)OC
inactive: Potency [1] | Potency [9] | outcome [2] | outcome [3] | fluorescence, relative to Rose Bengal [6] 0.0004% [at 18.6 µM] | fluorescence, % of fluorescein control [10] -0.0233% [at 18.6 µM] | fluorescence, % of triamterene [7] 0.179% [at 18.6 µM] | fluorescence, % of fluorescent control [8] -0.225% [at 18.6 µM]

Cc1cc(N)no1
inactive: Potency [1] | outcome [2] | outcome [3] | outcome [4] | outcome [6] | outcome [10] | outcome [7] | outcome [8]

CCCCc1ccc(Cl)cc1
inactive: Potency [1] | outcome [2] | outcome [3] | outcome [4] | Potency [5] | outcome [6] | outcome [10] | outcome [7] | outcome [8]

CCCCCC(=O)CC
inactive: Potency [1] | Potency [9] | outcome [2] | outcome [3] | outcome [6] | outcome [7] | outcome [8]

CCCCCCCCCCCC(C)=O
inactive: Potency [1] | outcome [2] | outcome [3] | outcome [4] | Potency [5] | outcome [6] | outcome [10] | outcome [7] | outcome [8]

Cc1ccc2ccccc2n1
inactive: Potency [1] | outcome [2] | outcome [3] | outcome [4] | Potency [5] | outcome [6] | outcome [10] | outcome [7] | outcome [8]

CC(C)OC(=O)C(C(=O)OC(C)C)=C1SC=CS1
inactive: Potency [1] | Potency [9] | outcome [2] | outcome [3] | outcome [6] | outcome [10] | outcome [7] | outcome [8]

CSC(=O)c1cccc2nnsc12
inactive: Potency [1] | outcome [2] | outcome [3] | outcome [4] | Potency [5] | outcome [6] | outcome [10] | outcome [7] | outcome [8]

C[C@@H](CN1CC(=O)NC(=O)C1)N1CC(=O)NC(=O)C1
inactive: Potency [1] | outcome [2] | outcome [3] | outcome [4] | outcome [6] | outcome [10] | outcome [7] | outcome [8]

O=C[C@@H](O)[C@H](O)[C@H](O)CO
inactive: Potency [1] | outcome [2] | outcome [3] | outcome [4] | outcome [6] | outcome [10] | outcome [7] | outcome [8]

CC(C)(C)OC=O
inactive: Potency [1] | Potency [9] | outcome [2] | outcome [3] | outcome [4] | outcome [6] | outcome [7] | outcome [8]

CCc1ccc(CC)cc1
inactive: Potency [1] | outcome [2] | outcome [3] | outcome [4] | Potency [5] | outcome [6] | outcome [10] | outcome [7] | outcome [8]

Cc1nnc(C(=O)NC(C)(C)c2nc(C(=O)NCc3ccc(F)cc3)c(O)c(=O)n2C)o1
inactive: Potency [1] | outcome [2] | outcome [3] | outcome [4] | Potency [5] | outcome [6] | outcome [10] | outcome [7] | outcome [8]

CCN(CC)CC
inactive: Potency [1] | outcome [2] | outcome [3] | outcome [4] | outcome [6] | outcome [10] | outcome [7] | outcome [8]

CC1(C)C(=O)C(C)(C)C1=O
inactive: Potency [1] | outcome [2] | outcome [3] | outcome [4] | Potency [5] | outcome [6] | outcome [10] | outcome [7] | outcome [8]

CN(C)CCC[C@@]1(c2ccc(F)cc2)OCc2cc(C#N)ccc21
inactive: Potency [1] | Potency [9] | outcome [2] | outcome [3] | outcome [6] | outcome [10] | outcome [7] | outcome [8]

From PubChem BioAssay (Tox21)
